PubChem BioAssay AID1159580 (chemical genetic matrix, 2015)
Among all 5,500 compounds or so, about 2,000 (36%) were called active. About 18% were inconclusive and are not listed. The list shows a part of the results. A number with no mark means an inactive call. No stated cut-off is given here; in the data, active means normalized growth mostly below about 0.91 (no sharp cut-off); inconclusive means no clear call, values can overlap the other calls; inactive means mostly above about 0.92.

Assay: chemical genetic growth profiling, strain panel (AID 1159580);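 further: tested at 20 µM; growth read once vehicle control cultures reached saturation at 30 °C; 1 = growth at the plate median or of vehicle wells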
Conditions: growth OD

COc1ccc(C(=O)CC(=O)c2ccc(C(C)(C)C)cc2)cc1
normalized growth (S. cerevisiae deletion strains, locus YJR075W, strain HOC1, stronger effect = lower value): 0.936
normalized growth (S. cerevisiae deletion strains, locus YKL009W, strain mrt4, stronger effect = lower value): 1.02
normalized growth (S. cerevisiae deletion strains, locus YKL068W, stronger effect = lower value): 0.996
normalized growth (S. cerevisiae deletion strains, locus YKL085W, strain MDH1 (second series), stronger effect = lower value): 0.989
normalized growth (S. cerevisiae deletion strains, locus YKL085W, strain MDH1, stronger effect = lower value): 0.989
normalized growth (S. cerevisiae deletion strains, locus YKL160W, strain elf1, stronger effect = lower value): 0.982
normalized growth (S. cerevisiae deletion strains, locus YKL190W, strain CNB1, stronger effect = lower value): 0.986
normalized growth (S. cerevisiae deletion strains, locus YKR001C, strain vps1, stronger effect = lower value): 1
normalized growth (S. cerevisiae deletion strains, locus YKR026C, strain gcn3, stronger effect = lower value): 0.988
normalized growth (S. cerevisiae deletion strains, locus YKR091W, strain srl3, stronger effect = lower value): 0.99
normalized growth (S. cerevisiae deletion strains, locus YLL001W, strain dnm1, stronger effect = lower value): 0.998
normalized growth (S. cerevisiae deletion strains, locus YLL026W, stronger effect = lower value): 0.998
normalized growth (S. cerevisiae deletion strains, locus YLL041C, strain sdh2, stronger effect = lower value): 0.972
normalized growth (S. cerevisiae deletion strains, locus YLR027C, strain aat2, stronger effect = lower value): 0.988
normalized growth (S. cerevisiae deletion strains, locus YLR039C, strain RIC1, stronger effect = lower value): 0.884
normalized growth (S. cerevisiae deletion strains, locus YLR058C, strain SHM2, stronger effect = lower value): 1.01
normalized growth (S. cerevisiae deletion strains, locus YLR102C, strain apc9, stronger effect = lower value): 1
normalized growth (S. cerevisiae deletion strains, locus YLR113W, strain HOG1, stronger effect = lower value): 0.969
normalized growth (S. cerevisiae deletion strains, locus YLR221C, strain rsa3, stronger effect = lower value): 0.937
normalized growth (S. cerevisiae deletion strains, locus YLR258W, strain gsy2, stronger effect = lower value): 0.971
normalized growth (S. cerevisiae deletion strains, locus YLR262C, strain YPT6 (second series), stronger effect = lower value): 0.801 (active)
normalized growth (S. cerevisiae deletion strains, locus YLR262C, strain YPT6, stronger effect = lower value): 0.903
normalized growth (S. cerevisiae deletion strains, locus YLR268W, strain sec22, stronger effect = lower value): 1
normalized growth (S. cerevisiae deletion strains, locus YLR320W, strain mms22, stronger effect = lower value): 0.956
normalized growth (S. cerevisiae deletion strains, locus YLR330W, strain CHS5, stronger effect = lower value): 1
normalized growth (S. cerevisiae deletion strains, locus YLR342W, strain FKS1 (second series), stronger effect = lower value): 1.1
normalized growth (S. cerevisiae deletion strains, locus YLR342W, strain FKS1, stronger effect = lower value): 0.992
normalized growth (S. cerevisiae deletion strains, locus YLR357W, strain rsc2, stronger effect = lower value): 1.03
normalized growth (S. cerevisiae deletion strains, locus YLR370C, strain arc18, stronger effect = lower value): 1
normalized growth (S. cerevisiae deletion strains, locus YLR371W, strain rom2, stronger effect = lower value): 1.01
normalized growth (S. cerevisiae deletion strains, locus YLR384C, strain iki3, stronger effect = lower value): 1.01
normalized growth (S. cerevisiae deletion strains, locus YLR418C, strain cdc73, stronger effect = lower value): 0.952
normalized growth (S. cerevisiae deletion strains, locus YML016C, strain PPZ1, stronger effect = lower value): 1
normalized growth (S. cerevisiae deletion strains, locus YML032C, strain rad52, stronger effect = lower value): 1
normalized growth (S. cerevisiae deletion strains, locus YML120C, strain ndi1, stronger effect = lower value): 1
normalized growth (S. cerevisiae deletion strains, locus YML124C, strain tub3, stronger effect = lower value): 1
normalized growth (S. cerevisiae deletion strains, locus YMR058W, strain fet3, stronger effect = lower value): 0.996
normalized growth (S. cerevisiae deletion strains, locus YMR078C, strain ctf18, stronger effect = lower value): 1.01
normalized growth (S. cerevisiae deletion strains, locus YMR125W, strain sto1, stronger effect = lower value): 0.977
normalized growth (S. cerevisiae deletion strains, locus YMR129W, stronger effect = lower value): 0.983
normalized growth (S. cerevisiae deletion strains, locus YMR205C, strain PFK2, stronger effect = lower value): 0.97
normalized growth (S. cerevisiae deletion strains, locus YMR223W, strain ubp8, stronger effect = lower value): 1
normalized growth (S. cerevisiae deletion strains, locus YMR231W, strain pep5, stronger effect = lower value): 1.02
normalized growth (S. cerevisiae deletion strains, locus YMR263W, strain SAP30, stronger effect = lower value): 0.988
normalized growth (S. cerevisiae deletion strains, locus YMR307W, strain GAS1, stronger effect = lower value): 0.746
normalized growth (S. cerevisiae deletion strains, locus YNL067W, strain RPL9B, stronger effect = lower value): 0.912
normalized growth (S. cerevisiae deletion strains, locus YNL071W, strain lat1, stronger effect = lower value): 0.998
normalized growth (S. cerevisiae deletion strains, locus YNL128W, strain TEP1, stronger effect = lower value): 0.98
normalized growth (S. cerevisiae deletion strains, locus YNL153C, strain GIM3, stronger effect = lower value): 0.996
normalized growth (S. cerevisiae deletion strains, locus YNL183C, strain NPR1, stronger effect = lower value): 0.958
normalized growth (S. cerevisiae deletion strains, locus YNL209W, strain ssb2, stronger effect = lower value): 1.02
normalized growth (S. cerevisiae deletion strains, locus YNL233W, strain BNI4, stronger effect = lower value): 0.995
normalized growth (S. cerevisiae deletion strains, locus YNL248C, strain rpa49, stronger effect = lower value): 0.963
normalized growth (S. cerevisiae deletion strains, locus YNL250W, strain rad50, stronger effect = lower value): 0.993
normalized growth (S. cerevisiae deletion strains, locus YNL271C, strain bni1, stronger effect = lower value): 1
normalized growth (S. cerevisiae deletion strains, locus YNL298W, strain CLA4, stronger effect = lower value): 1.02
normalized growth (S. cerevisiae deletion strains, locus YNL307C, strain MCK1, stronger effect = lower value): 1.01
normalized growth (S. cerevisiae deletion strains, locus YNL322C, strain KRE1 (second series), stronger effect = lower value): 1.01
normalized growth (S. cerevisiae deletion strains, locus YNL322C, strain KRE1, stronger effect = lower value): 0.994
normalized growth (S. cerevisiae deletion strains, locus YNR049C, strain mso1, stronger effect = lower value): 0.987
normalized growth (S. cerevisiae deletion strains, locus YNR052C, strain pop2, stronger effect = lower value): 1.01
normalized growth (S. cerevisiae deletion strains, locus YOL006C, strain TOP1, stronger effect = lower value): 0.82
normalized growth (S. cerevisiae deletion strains, locus YOL012C, strain htz1): 1.06
normalized growth (S. cerevisiae deletion strains, locus YOL147C, strain pex11, stronger effect = lower value): 1
normalized growth (S. cerevisiae deletion strains, locus YOR001W, strain rrp6, stronger effect = lower value): 0.979
normalized growth (S. cerevisiae deletion strains, locus YOR061W, strain CKA2, stronger effect = lower value): 1
normalized growth (S. cerevisiae deletion strains, locus YOR069W, strain VPS5, stronger effect = lower value): 1
normalized growth (S. cerevisiae deletion strains, locus YOR070C, strain gyp1, stronger effect = lower value): 0.986
normalized growth (S. cerevisiae deletion strains, locus YOR080W, strain dia2, stronger effect = lower value): 1.01
normalized growth (S. cerevisiae deletion strains, locus YOR083W, strain WHI5, stronger effect = lower value): 0.98
normalized growth (S. cerevisiae deletion strains, locus YOR106W, strain vam3, stronger effect = lower value): 0.904
normalized growth (S. cerevisiae deletion strains, locus YOR136W, strain idh2, stronger effect = lower value): 0.99
normalized growth (S. cerevisiae deletion strains, locus YOR144C, strain elg1, stronger effect = lower value): 1
normalized growth (S. cerevisiae deletion strains, locus YOR184W, strain ser1, stronger effect = lower value): 0.955
normalized growth (S. cerevisiae deletion strains, locus YOR231W, strain MKK1, stronger effect = lower value): 1.01
normalized growth (S. cerevisiae deletion strains, locus YOR265W, strain rbl2, stronger effect = lower value): 0.998
normalized growth (S. cerevisiae deletion strains, locus YOR270C, strain vph1, stronger effect = lower value): 0.827
normalized growth (S. cerevisiae deletion strains, locus YOR290C, strain snf2, stronger effect = lower value): 0.991
normalized growth (S. cerevisiae deletion strains, locus YOR316C, strain cot1, stronger effect = lower value): 1
normalized growth (S. cerevisiae deletion strains, locus YPL051W, strain arl3, stronger effect = lower value): 0.992
normalized growth (S. cerevisiae deletion strains, locus YPL055C, strain LGE1, stronger effect = lower value): 0.88
normalized growth (S. cerevisiae deletion strains, locus YPL078C, strain atp4, stronger effect = lower value): 0.998
normalized growth (S. cerevisiae deletion strains, locus YPL106C, strain sse1, stronger effect = lower value): 1
normalized growth (S. cerevisiae deletion strains, locus YPL240C, strain hsp82, stronger effect = lower value): 0.995
normalized growth (S. cerevisiae deletion strains, locus YPL241C, strain CIN2, stronger effect = lower value): 0.988
normalized growth (S. cerevisiae deletion strains, locus YPL256C, strain CLN2, stronger effect = lower value): 1
normalized growth (S. cerevisiae deletion strains, locus YPR119W, strain clb2, stronger effect = lower value): 0.998
normalized growth (S. cerevisiae deletion strains, locus YPR141C, strain kar3, stronger effect = lower value): 0.996
normalized growth (S. cerevisiae deletion strains, locus YPR163C, strain tif3, stronger effect = lower value): 1.01
normalized growth (S. cerevisiae deletion strains, locus YPR167C, strain met16, stronger effect = lower value): 1
normalized growth (S. cerevisiae deletion strains, strain wtn01, stronger effect = lower value): 0.996
normalized growth (S. cerevisiae strains, strain wild type, stronger effect = lower value): 0.975
